Screening data as filed in PubChem BioAssay.
In the library only some 7% were active in any assay of this set; here they are far more common.
IL1B secr inh: qHTS for Inhibitors of Inflammasome Signaling: IL-1-beta AlphaLISA Primary Screen; AID 743279, 2014; THP-1 LPS/ATP IL-1B secretion, AlphaLISA, 16 h; hits give low values; activity change, % at 57.5 µM; 360,000 compounds, 4.7% hits; in the data active means activity change below about -50%; inconclusive means mostly about -30% to -49%
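Secreted IL-1B measured by AlphaLISA bead assay after 16 h compound exposure of THP-1 cells; compounds (final up to 57.5 uM) added 1 h before LPS (250 ng/mL) and ATP (1.25 mM) stimulation; lower signal means less secretion.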
DRD3 antagonist: qHTS of D3 Dopamine Receptor Antagonist: qHTS. AID 652054, 2013. D3R cells, DiscoveRx beta-arrestin luminescence, antagonist mode; hits give low values. 360,000 compounds, 2.5% hits. max response, negative = inhibition, %; in the data active means max response below about -50%; inconclusive means no clear call, values can overlap the other calls
Target sequence (P35462 whole entry, looked up): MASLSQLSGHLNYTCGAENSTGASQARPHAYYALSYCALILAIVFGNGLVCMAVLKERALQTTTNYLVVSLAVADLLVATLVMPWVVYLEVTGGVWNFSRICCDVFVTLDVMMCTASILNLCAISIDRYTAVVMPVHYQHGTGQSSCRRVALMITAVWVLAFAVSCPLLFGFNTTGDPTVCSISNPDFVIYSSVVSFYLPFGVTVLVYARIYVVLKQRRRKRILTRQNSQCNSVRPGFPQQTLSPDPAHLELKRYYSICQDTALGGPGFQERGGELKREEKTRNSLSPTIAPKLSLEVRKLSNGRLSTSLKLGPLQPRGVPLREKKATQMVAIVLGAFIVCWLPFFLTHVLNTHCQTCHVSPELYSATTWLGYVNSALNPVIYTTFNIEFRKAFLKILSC
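Cells plated overnight at 1500 cells/well, then exposed to library compounds with dopamine controls for 90 minutes at 37 degrees C. DiscoveRx reagent added for 30–60 minutes at room temperature; luminescence read, quantitative HTS format.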
ATXN2 expr inh: Primary qHTS for Inhibitors of ATXN expression; HEK-293 ATXN2-luciferase reporter, luminescence, 24 h; Potency, µM (highest dose often 57 µM), usual class: inhibitors; 360,000 compounds, 0.72% hits; further: nearly all actives have a fitted effect of over 55% in size
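qHTS (up to 57 uM final) was run with 24 h compound exposure of reporter cells at 37 °C. Each well was multiplexed: SteadyGlo luminescence measured ATXN2-luciferase expression after a fluorogenic Gly-Phe-AFC viability readout (25 uM final).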
S2 tox: Viability Counterscreen for Primary qHTS for Inhibitors of ATXN expression. S2 cells (HEK-293 line with an ATXN2-luciferase reporter) viability, CellTiter-Fluor protease fluorescence, 24 h. Potency, µM (doses to about 56.7 µM), usual class: cytotoxic. 400,000 compounds, 0.49% hits. AID 651635, 2014; further: nearly all actives have a fitted effect of over 40% in size
DRD3 agonist: qHTS of D3 Dopamine Receptor Agonist: qHTS | 410,000 compounds, 0.58% hits | max activation, % | AID 652048, 2013 | D3R DiscoveRx beta-arrestin cells, luminescence, 90 min | D(3) dopamine receptor (Homo sapiens), P35462; in the data active means max activation above about 30%
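Agonist mode: compounds and dopamine controls were applied to plated cells for 90 min at 37 degrees C after an overnight attachment at 1500 cells/well. Luminescent read-out followed 30 - 60 minutes at room temperature with DiscoveRx detection reagent.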
Integrin act MD: qHTS for Activators of Integrin-Mediated Alleviation for Muscular Dystrophy. Potency, µM (series often up to 38.3 µM), hits mostly activators. alpha7betagal myoblasts, beta-gal FDG fluorescence, 48 h. AID 624291, 2012. 350,000 compounds, 0.064% hits; further: nearly all actives have a fitted effect of over 60% in size
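Alpha7betagal+/- myoblasts (passage 13) were plated 16-24 hr, then exposed to compounds (1:260 dilution of DMSO stock) for 48 hours at 37C. After MPER lysis, β-galactosidase reporter activity was read as FDG fluorescence (ex 480/em 540) after 30 minutes.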
Of the large screens only hits and unclear results are named; the others gave an inactive call. Unless noted, the call rests on the fitted dose curve; in most records, active means well fitted curve in the direction sought with a large enough effect; inconclusive means small, poorly fitted or top-dose-only effect, or another doubt; inactive means no such curve, though single readings can be large; an effect the other way counts as inactive or inconclusive.

N=c1sccn1CC(=O)Nc1ccccc1Oc1ccccc1	none
Cc1ccc(NC(=S)N(CCCN2CCCC2)Cc2cccn2Cc2ccc(Cl)cc2)cc1C	none
CCCCN1CC(c2nc3ccccc3n2CCCCOc2ccccc2C)CC1=O (stereo not given)	S2 tox inconclusive (no result: IL1B secr inh, DRD3 antagonist, Integrin act MD)
COC(=O)c1[nH]c2cc(OC)ccc2c1NC(=O)CCN1CCCCC1	none
O=C(Cn1nnc(-c2ccccc2)n1)N/N=C/c1cc([N+](=O)[O-])ccc1O	DRD3 antagonist -76, ATXN2 expr inh inconclusive, S2 tox inconclusive
CC(C)N1CCc2c(sc(NC(=S)NC(=O)c3ccccc3)c2C#N)C1	S2 tox inconclusive
CC(C)Cc1cc(CN2CCC(CO)(Cc3cccc(C(F)(F)F)c3)CC2)[nH]n1	IL1B secr inh -81.8
Cc1n(N)c2ccccc2[n+]1CC(=O)c1ccccc1	DRD3 antagonist -81.8
Cc1nc(C)c(/C(O)=C/c2nc3ccccc3oc2=O)s1	none
Cn1c(NCC(O)c2ccccc2)nc2c1c(=O)n(Cc1ccc(Cl)c(Cl)c1)c(=O)n2C (stereo not given)	IL1B secr inh -67, DRD3 antagonist inconclusive, ATXN2 expr inh inconclusive, S2 tox inconclusive, DRD3 agonist 33
Cc1cc(C)cc(NS(=O)(=O)c2ccc(NC(=S)NC(=O)c3cccs3)cc2)c1	IL1B secr inh inconclusive, DRD3 antagonist -84, ATXN2 expr inh inconclusive
CC(C)C[C@@H]1NC(=O)[C@H](CCCN)NC(=O)[C@H](C(C)C)NC(=O)[C@@H]2CCCN2C(=O)[C@@H](Cc2ccccc2)NC(=O)[C@H](CC(C)C)NC(=O)[C@H](CCCN)NC(=O)[C@H](C(C)C)NC(=O)[C@@H]2CCCN2C(=O)[C@@H](Cc2ccccc2)NC1=O	DRD3 agonist 30.9 (no result: IL1B secr inh, DRD3 antagonist, ATXN2 expr inh, S2 tox, Integrin act MD)
Cc1nc([N+](=O)[O-])c(Sc2nc3ccc([N+](=O)[O-])cc3[nH]2)n1Cc1ccccc1	IL1B secr inh -76.0, S2 tox inconclusive
CCc1ccc(-c2cn3c(n2)SCC3)cc1	Integrin act MD inconclusive
Cc1nn2c(nc(N3CCOCC3)c3ccccc32)c1C=C(C#N)C#N	none
COc1cc2c(cc1OC)C1C/C(=N\O)C(CC(C)C)CN1CC2 (stereo not given)	DRD3 antagonist -58
CCOc1cccc2cc(C(=O)NCc3ccccc3)c(=N)oc12	none (no result: ATXN2 expr inh)
Cc1ccc(NC(=O)c2ccc(N3CCOCC3)c([N+](=O)[O-])c2)cc1S(=O)(=O)N1CCOCC1	IL1B secr inh -77.7, ATXN2 expr inh inconclusive, S2 tox inconclusive
Cc1ccc2nc(-c3ccc(F)cc3)c(Cc3cccc(Cl)c3)n2c1	S2 tox inconclusive (no result: Integrin act MD)
Cn1ccc2c(-c3cccc(C=O)c3)cc3c(c21)C1CCC3C1 (stereo not given)	none (no result: Integrin act MD)
Cc1ccc2oc(=O)c3cc(C(=O)NCCCN4CCN(C)CC4)sc3c2c1	Integrin act MD inconclusive
Cc1ccc(-c2cc(C(=O)NCCCN3CCOCC3)c3ccc(Cl)c(C)c3n2)cc1	IL1B secr inh -64
Cc1cccc(NC(=O)N(Cc2cc3cc(C)ccc3[nH]c2=O)CC2COCCO2)c1 (stereo not given)	IL1B secr inh -73.0
COc1ccccc1NS(=O)(=O)c1cc([N+](=O)[O-])ccc1N/N=C/c1c[nH]c2ccccc12	IL1B secr inh -80.5, DRD3 antagonist -87.6, ATXN2 expr inh inconclusive, S2 tox inconclusive
O=C(NCCN1CCN(Cc2ccccc2)CC1)C1CC(=O)N(C2CCCC2)C1 (stereo not given)	none
CCOC(=O)c1ccc(-n2c(CCC(=O)O)ccc2-c2cccs2)cc1	IL1B secr inh -69.6
Cc1noc(C)c1S(=O)(=O)Nc1ccc(C(=O)NCCc2ccccc2)cc1	none
N=C(N)SCc1ccc(O)c([N+](=O)[O-])c1	none
COc1ccc(Nc2nc(-c3ccccc3)nc3ccccc23)cc1	IL1B secr inh -94.9, S2 tox inconclusive
O=C(C1=C[C@@H](c2coc3ccccc3c2=O)C[C@@H](OCCCCO)O1)N1CCN(Cc2ccc3c(c2)OCO3)CC1	none
NC(Cc1ccc(C(F)(F)F)cc1)c1csc(Nc2ccccn2)n1 (stereo not given)	IL1B secr inh -77, S2 tox inconclusive (no result: Integrin act MD)
CCCCn1c(SCc2ccc(C(=O)OC)o2)nc2cc(S(N)(=O)=O)ccc21	IL1B secr inh -78
Cc1ccc(NC(=S)Nc2c(C)n(C)n(-c3ccccc3)c2=O)cc1Cl	none (no result: ATXN2 expr inh)
COc1ccc(CN(C(=O)c2ccc(-c3ccccc3)[nH]2)C(C(=O)NC(C)(C)C)c2ccncc2)cc1 (stereo not given)	IL1B secr inh -83.3
COc1ccc(Nc2nc(-c3cccs3)nc3ccccc23)cc1	none
O=C1CCCN1c1ccc(S(=O)(=O)NCCc2ccc(Cl)cc2)cc1	none
CC(=O)c1cccc(NC(=O)C(=O)Nc2cccc3ccccc23)c1	Integrin act MD 8.9µM
CC(C)(C)C(=O)NC(=S)Nc1ccccc1C(N)=O	S2 tox inconclusive
O=C(COC(=O)/C=C/c1cccc(Br)c1)NCc1cccs1	none (no result: ATXN2 expr inh)
C/C(=N\NC(=O)c1cccc(Br)c1)c1cccc(NC(=O)c2ccc(C)o2)c1	none
CCOc1ccc(-c2[nH]nc3c2C(c2cccnc2)C(C#N)=C(N)O3)cc1 (stereo not given)	DRD3 antagonist -51.0
CC1CCC(N2CCN(S(=O)(=O)Cc3ccccc3)CC2)CC1 (stereo not given)	none
CC(C)(C)NCCCCOc1ccccc1F	none
O=[N+]([O-])c1cc(C(F)(F)F)ccc1Sc1ccccn1	DRD3 antagonist inconclusive
CC1(C)CC(NC(=O)C2CCC(=O)N(Cc3ccccc3F)C2)CC(C)(C)C1 (stereo not given)	S2 tox inconclusive
O=C(N/N=C/c1cc([N+](=O)[O-])ccc1O)c1ccc(COc2ccc3c(c2)CCC3)o1	ATXN2 expr inh 7.9µM, S2 tox inconclusive
OC(COc1cccc2ccccc12)CN1CCN(c2ccc(Cl)cc2)CC1 (stereo not given)	S2 tox inconclusive (no result: ATXN2 expr inh)
COc1ccc(F)c(F)c1C(=O)c1cnc(NC2CCN(S(C)(=O)=O)CC2)nc1N	ATXN2 expr inh 2.7µM (no result: IL1B secr inh, DRD3 antagonist, S2 tox, DRD3 agonist, Integrin act MD)
CCOC(=O)C1CCCN(C/C=C/c2ccccc2[N+](=O)[O-])C1 (stereo not given)	DRD3 antagonist -64
CC(=O)Nc1cccc(NC(=O)c2ccc(Br)cc2)c1	none
COCCN(Cc1nc2ccccc2c(=O)[nH]1)C(=O)COc1ccccc1-c1ccccc1	IL1B secr inh -68
CCOc1ccc(CSC2=NCCN2)cc1[N+](=O)[O-]	IL1B secr inh -61.0
CCOc1ccc(-c2cc(CCCC(=O)NCCc3ccc(OC)c(OC)c3)no2)cc1	none (no result: IL1B secr inh, DRD3 antagonist, Integrin act MD)
OC1(c2cccc(C(F)(F)F)c2)CCN(Cc2nnnn2Cc2ccccc2)CC1	IL1B secr inh -70, Integrin act MD inconclusive
CCN1C(=O)/C(=C\c2nc3ccccc3c(=O)n2CC)c2ccccc21	IL1B secr inh -86.1
Nc1nc2nc(-c3ccccc3)cc(C(F)(F)F)c2s1	IL1B secr inh -72.8, S2 tox inconclusive
CC1(C)C/C(=N\NC(=S)Nc2ccccc2F)c2cc(O)ccc2O1	IL1B secr inh -78.6, DRD3 antagonist -53.5 (no result: S2 tox)
O=C(c1ccc2ccccc2c1)C1CCCN(C(=O)CN2C(=O)CSC2=O)C1 (stereo not given)	none
